PubChem BioAssay (EPA / NIEHS)
Values joined by “and” are separate entries in the source; they are usually repeats but may differ in a detail not shown here. Equal values may be shown once. Some compounds were tested as several samples or in several runs, with calls that do not always agree. Active and inactive are the calls of the source. The calls were made as follows: active = hit-call score of the fitted dose curve at least 0.9, where 1 is the maximum; inactive = score below 0.9.

How the values were obtained:
Conditions in all cases: primary human HUVEC with PBMC; actives raise or lower the signal
[1] = read-out: Tissue Factor, F3 (gene 2152); experiment: BSK_LPS_TissueFactor: BioMAP Diversity Plus: LPS Assay for Tissue Factor Biomarker Activity (AID 2283084)
Procedure, shortened: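 In this co-culture system of umbilical vein endothelium with PBMC, stimulated with LPS, cell-surface CD142 is detected by ELISA at 24 h. Endpoint values derive from bidirectional fitting, DMSO serving as baseline.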

[2] = read-out: Tumor necrosis factor (Homo sapiens) (UniProt P01375); experiment: BSK_LPS_TNFa: BioMAP Diversity Plus: LPS Assay for Tumour Necrosis Factor alpha (TNFa) Biomarker Activity (AID 2283085);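 as to AC50: TNFa protein level quantified by ELISA in the co-culture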
Procedure, shortened: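 HUVEC/PBMC co-culture, LPS-stimulated; 24 h post-dose; TNFa by ELISA; gain or loss of signal fitted bidirectionally vs DMSO baseline.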

[3] = read-out: Vascular cell adhesion molecule 1 (VCAM1), VCAM1 (gene 7412); experiment: BSK_LPS_VCAM1: BioMAP Diversity Plus: LPS Assay for Vascular cell adhesion molecule 1 (VCAM1) Biomarker Activity (AID 2283086)
Procedure, shortened: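 ELISA read-out of VCAM-1 at 24 h post-dosing in an LPS-driven HUVEC/PBMC primary human co-culture; gain or loss of signal fitted bidirectionally against DMSO baseline. Cytotoxicity tracked in parallel cultures by SRB total-protein staining.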

[4] = read-out: CD38, CD38 (gene 952); experiment: BSK_SAg_CD38: BioMAP Diversity Plus: SAg Assay for CD38 Biomarker Activity (AID 2283087)
Procedure, shortened: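 Measures CD38 on a human endothelial/PBMC co-culture driven by SEB and TSST-1, 24 h after compound exposure, using ELISA with fluorescence detection; DMSO defines baseline for bidirectional curve fitting.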

[5] = read-out: CD40, CD40 (gene 958); experiment: BSK_SAg_CD40: BioMAP Diversity Plus: SAg Assay for CD40 Biomarker Activity (AID 2283088)
Procedure, shortened: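 Fluorescence ELISA read-out of CD40 from umbilical vein endothelium plus peripheral blood mononuclear cells, sampled 24 h after dosing. Values come from bidirectional curve fitting with DMSO as baseline.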

[6] = read-out: CD69, CD69 (gene 969); experiment: BSK_SAg_CD69: BioMAP Diversity Plus: SAg Assay for CD69 Biomarker Activity (AID 2283089);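 as to AC50: cell surface CD69 protein quantified by ELISA with fluorescence detection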
Procedure, shortened: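 ELISA, fluorescence read-out: CD69 on human umbilical vein endothelial cell + PBMC co-culture, 24 h post-dosing. Gain or loss of signal fitted bidirectionally against DMSO baseline.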

[7] = read-out: Monocyte Chemoattractant Protein-1 (MCP1), CCL2 (gene 6347); experiment: BSK_SAg_MCP1: BioMAP Diversity Plus: SAg Assay for Monocyte Chemoattractant Protein-1 (MCP1) Biomarker Activity (AID 2283090)
Procedure, shortened: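 Values derive from bidirectional fitting of ELISA-measured MCP1 against DMSO controls. Readings were taken 24 h after dosing human vascular endothelial cells co-cultured with peripheral blood mononuclear cells under superantigen stimulation.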

[8] = read-out: E-selectin (Homo sapiens) (UniProt P16581); experiment: BSK_SAg_Eselectin: BioMAP Diversity Plus: SAg Assay for Eselectin Biomarker Activity (AID 2283091)
Procedure, shortened: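 Primary human endothelial cells and peripheral blood mononuclear cells were co-cultured and exposed to chemical for 24 hours. E-selectin levels were then quantified by ELISA, with bidirectional curve fitting normalised to DMSO controls.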

[9] = read-out: Macrophage colony-stimulating factor (MCSF), CSF1 (gene 1435); experiment: BSK_LPS_MCSF: BioMAP Diversity Plus: LPS Assay for Macrophage colony-stimulating factor (MCSF) Biomarker Activity (AID 2283083)
Procedure, shortened: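 Compound is added to a human vascular primary co-culture of umbilical vein endothelium and blood mononuclear cells. After 24 h, M-CSF is quantified by ELISA. Signal changes are fitted in both directions against DMSO.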

Measured: AC50

E-selectin (Homo sapiens), sequence (P16581 whole entry, looked up): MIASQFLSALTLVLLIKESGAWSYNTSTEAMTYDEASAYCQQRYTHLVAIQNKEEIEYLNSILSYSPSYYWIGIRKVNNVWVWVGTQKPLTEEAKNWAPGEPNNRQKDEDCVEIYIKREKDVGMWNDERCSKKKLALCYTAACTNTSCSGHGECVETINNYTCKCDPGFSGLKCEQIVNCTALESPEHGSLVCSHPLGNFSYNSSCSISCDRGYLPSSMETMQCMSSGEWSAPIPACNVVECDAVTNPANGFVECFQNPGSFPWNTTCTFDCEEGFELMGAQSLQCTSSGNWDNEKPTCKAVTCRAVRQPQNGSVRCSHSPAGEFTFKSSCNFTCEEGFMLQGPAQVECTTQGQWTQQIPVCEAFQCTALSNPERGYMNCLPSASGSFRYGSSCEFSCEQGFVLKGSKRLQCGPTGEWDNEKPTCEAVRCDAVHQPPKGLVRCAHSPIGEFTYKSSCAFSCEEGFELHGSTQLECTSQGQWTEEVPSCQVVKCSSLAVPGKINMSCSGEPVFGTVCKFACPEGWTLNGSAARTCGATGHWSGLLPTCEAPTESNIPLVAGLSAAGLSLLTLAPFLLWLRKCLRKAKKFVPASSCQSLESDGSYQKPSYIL
Tumor necrosis factor (Homo sapiens), sequence (P01375 whole entry, looked up): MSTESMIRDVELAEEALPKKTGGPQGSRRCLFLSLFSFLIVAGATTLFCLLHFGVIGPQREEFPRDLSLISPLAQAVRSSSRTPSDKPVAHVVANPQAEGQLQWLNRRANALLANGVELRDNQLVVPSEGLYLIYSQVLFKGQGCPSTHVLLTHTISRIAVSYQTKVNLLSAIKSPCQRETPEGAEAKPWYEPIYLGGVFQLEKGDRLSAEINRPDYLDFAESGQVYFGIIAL

CCOC(=O)CC(O)(CC(=O)OCC)C(=O)OCC
not listed: [9]
inactive: all other assays above

C[C@@H]1C[C@H]2[C@@H]3CCC4=CC(=O)C=C[C@]4(C)[C@@]3(F)[C@@H](O)C[C@]2(C)[C@@]1(O)C(=O)COP(=O)(O)O
inactive: [1] | [3] | [4] | [5] | [6] | [7]
active: [5] 2.65 µM | [8] 2.96 µM and 1.73 µM and 1.25 µM

COc1ccc([N+](=O)[O-])cc1N
not listed: [2]
inactive: all other assays above

O=[N+]([O-])c1ccc(O)cc1
not listed: [9]
inactive: all other assays above

CCCCCCCCCCCCc1ccccc1S(=O)(=O)O
not listed: [2] | [9]
inactive: all other assays above

NC(=O)N(O)[C@@H]1C=C[C@H](Oc2cccc(Oc3ccc(F)cc3)c2)C1
active: [4] 26.3 µM
not listed: [2] | [9]
inactive: all other assays above

ClC1=C(Cl)C(Cl)(Cl)C(Cl)=C1Cl
active: [1] 9.9 µM | [3] 9.81 µM | [4] 7.55 µM | [5] 8.3 µM | [6] 8.69 µM | [7] 10.6 µM | [8] 8.69 µM

CCCCCCC(=O)O
not listed: [2] | [9]
inactive: all other assays above

CCCCC(CC)COC(=O)CCCCC(=O)OCC(CC)CCCC (configuration not stated)
not listed: [2]
inactive: all other assays above

CCCCCCCCC(=O)O
not listed: [6]
inactive: all other assays above

Nc1cccc2c(N)cccc12
not listed: [9]
inactive: all other assays above

OC1CCCCC1
not listed: [2]
inactive: all other assays above

Cc1cc(C)c(O)c(C)c1
not listed: [2] | [9]
inactive: all other assays above

OCCC(F)(F)C(F)(F)C(F)(F)C(F)(F)C(F)(F)C(F)(F)C(F)(F)C(F)(F)F
inactive: [1] | [2] | [4] | [5] | [6] | [7] | [8]
active: [1] 45.6 µM | [2] 47.6 µM | [3] 24.3 µM and 33.3 µM and 18.8 µM | [4] 29.1 µM and 27.8 µM | [5] 29.1 µM and 23.8 µM | [6] 26 µM and 38.3 µM | [7] 43 µM and 23.1 µM | [8] 39.2 µM and 31.9 µM

O=C(O)c1ccccc1C(c1ccc(O)cc1)c1ccc(O)cc1
not listed: [9]
inactive: all other assays above

CCCOc1sc(C(=O)N2CCC(c3cc(CN)ccc3F)CC2)c(C)c1Br
active: [1] 13.1 µM | [2] 13.4 µM | [3] 7.57 µM | [4] 6.1 µM | [5] 9.53 µM | [6] 8.27 µM | [7] 8.39 µM | [8] 6.75 µM

CC[C@H](c1ccc(O)cc1)[C@@H](CC)c1ccc(O)cc1
active: [1] 32 µM | [3] 29 µM | [4] 19.1 µM | [5] 20.7 µM | [6] 20.6 µM | [7] 23.9 µM | [8] 17.9 µM
